Hit rate of the full screen: of about 2,300 compounds, about 330 (14%) showed activity.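 How the source made its calls: active = median modified Z-score above 1.96; inactive = 1.96 or below.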 These entries were drawn from the full list.
Tested on: HepG2 Srxn1-GFP reporter cells (+30 nM CDDO-Me)
Assay: Srxn1-GFP intensity median modified Z-score relative to plate median; higher = stronger NRF2 / oxidative stress reporter activation, active = hit call of the paper
Conditions: 10 µM; exposure time: 24h
How it was run: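 HepG2 Srxn1-GFP BAC reporter cells were seeded at 20,000 per well in 96-well plates and co-exposed for 24 h to compound at 10 μM and an NRF2 activator at 30 nM, with DMSO at ≤0.1%, in three replicate plates. Cells were fixed with formaldehyde, stained with Hoechst and imaged by confocal microscopy, and cytoplasmic GFP was measured per cell, with images holding under 100 cells discarded. The reported value is the median over replicates of each plate's modified Z-score of GFP intensity. For this score, scaling used 1.4826 × median absolute deviation.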

| SMILES | Srxn1-GFP intensity median modified Z-score |
| --- | --- |
| CC(C)(C)O[C@H]1C[C@@H](O)C1 | 1.93 (inactive) |
| Clc1cnc(N/N=C/c2sc(N3CCCCC3)nc2-c2cccs2)c(Cl)c1 | 0.529 (inactive) |
| CCCCCc1c2c(cc(O)c1C(=O)O)OC(=O)c1c(cc(OC)cc1C(=O)CCCC)O2 [euspeclibcmpd1731] | 4.46 (active) |
| N=c1[nH]c(=O)c2ncn(COC(CO)CO)c2[nH]1 [euspeclibcmpd487] | 0.251 (inactive) |
| O=C(O)C1O[C@@H](Oc2cc3oc(-c4ccccc4)cc(=O)c3c(O)c2O)[C@H](O)[C@@H](O)[C@@H]1O (stereo partly drawn) [euspeclibcmpd2123] | -0.648 (inactive) |
| CCC(=O)O[C@]1(C(=O)CCl)[C@@H](C)CC2C3CC=C4CC(=O)C=C[C@]4(C)[C@@]3(F)[C@@H](O)C[C@@]21C (stereo not given in full) [euspeclibcmpd633] | 0.492 (inactive) |
| CCC(=O)O[C@]1(C(=O)SCF)[C@H](C)CC2C3CC(F)=C4CC(=O)C=C[C@]4(C)C3(F)[C@@H](O)C[C@@]21C (stereo partly drawn) [euspeclibcmpd975] | -0.942 (inactive) |
| O=C(NCCCCN1CCOCC1)c1ccc(F)cc1 | 0.352 (inactive) |
| CCCCCCOc1ccccc1C(N)=O [euspeclibcmpd1139] | 0.59 (inactive) |
| COc1ccc(CCN2CCC(N=c3[nH]c4ccccc4n3Cc3ccc(F)cc3)CC2)cc1 [euspeclibcmpd1296] | -0.744 (inactive) |
| N=C(N)N=c1[nH]c(CSCCC(=N)NS(N)(=O)=O)cs1 [euspeclibcmpd364] | 0.317 (inactive) |
| CC(=O)OCC(=O)[C@@]1(O)[C@@H](C)CC2C3CC=C4CC(=O)C=C[C@]4(C)[C@@]3(F)[C@@H](O)C[C@@]21C (stereo not given in full) [euspeclibcmpd2268] | 0.239 (inactive) |
| c1coc(CN=c2[nH]cnc3[nH]cnc23)c1 [euspeclibcmpd1534] | 0.144 (inactive) |
| Nc1ccc(S(N)(=O)=O)cc1 [euspeclibcmpd1042] | -0.418 (inactive) |
| CC(C)C(NC(=O)[C@H](CC(=O)O)NC(=O)[C@H](CCCCN)NC(=O)[C@@H](N)CCCN=C(N)N)C(=O)N[C@@H](Cc1ccc(O)cc1)C(=O)O (stereo not given in full) [euspeclibcmpd1282] | -0.1 (inactive) |
| O=C(O)C(O)C(O)C(O)C(O)C(=O)O (stereo not given) [euspeclibcmpd2053] | -0.466 (inactive) |
| C#CCCCCCCCCCCCC(O)CC(O)CO (stereo not drawn) [euspeclibcmpd1458] | 4.24 (active) |
| C[C@@H](COc1ccccc1)N[C@H](C)[C@H](O)c1ccc(O)cc1 [euspeclibcmpd167] | 4.4 (active) |
| CN(C)CC(=O)OCC(=O)C(O)C(O)C(O)C(O)O (stereo not drawn) [euspeclibcmpd2264] | -0.422 (inactive) |
| CCOc1cc(CC(=O)N[C@@H](CC(C)C)c2ccccc2N2CCCCC2)ccc1C(=O)O [euspeclibcmpd908] | 0.187 (inactive) |
| CC1CC(=O)NN=C1c1ccc(NN=C(C#N)C#N)cc1 (stereo not given) [euspeclibcmpd481] | 0.356 (inactive) |
| C[N+]1(C)C2CC[C@H]1C[C@@H](OC(=O)C(O)c1ccccc1)C2 (stereo not given in full) [euspeclibcmpd149] | 0.332 (inactive) |
| O=C(Oc1cccc2cccnc12)c1ccccc1 [euspeclibcmpd773] | 12.8 (active) |
| COC(=O)/C=C/c1cc(OC)c(OC)c(OC)c1 [euspeclibcmpd2136] | 0.7 (inactive) |
| O=C(O[C@@H]1Cc2c(O)cc(O)cc2O[C@@H]1c1cc(O)c(O)c(O)c1-c1c([C@H]2Oc3cc(O)cc(O)c3C[C@H]2OC(=O)c2cc(O)c(O)c(O)c2)cc(O)c(O)c1O)c1cc(O)c(O)c(O)c1 [euspeclibcmpd2312] | -0.214 (inactive) |

| SMILES | Srxn1-GFP intensity median modified Z-score |
| --- | --- |
| CN1CCC[C@H]1c1cccnc1 [euspeclibcmpd957] | 8.21 (active) |
| CCCCCCCCCCCCC[N+](C)(C)Cc1ccccc1 [euspeclibcmpd590] | 3.29 (active) |
| CCNC1CN(CCCOC)S(=O)(=O)c2sc(S(N)(=O)=O)cc21 (stereo not given) [euspeclibcmpd1945] | -0.371 (inactive) |
| O=C(Nc1ccccc1)OCC(CN1CCCCC1)OC(=O)Nc1ccccc1 (stereo not given) [euspeclibcmpd499] | -0.575 (inactive) |
| COc1cc(C)c(C(=O)O)c(O)c1 [euspeclibcmpd2356] | -0.209 (inactive) |
| CCCCOc1ccc(OCCCN2CCOCC2)cc1 [euspeclibcmpd396] | 2.42 (active) |
| CO[C@H]1/C=C/O[C@@]2(C)Oc3c(C)c(O)c4c(O)c(c5c(nc6cc(C)ccn65)c4c3C2=O)NC(=O)/C(C)=C\C=C\C(C)[C@H](O)[C@@H](C)C(O)[C@@H](C)[C@H](OC(C)=O)[C@@H]1C (stereo not given in full) [euspeclibcmpd745] | -0.528 (inactive) |
| COc1ccc(C(=O)NCc2ccc(CN(C)C)cc2)cc1OC | 0.376 (inactive) |
| O=C(O)CN1C(=O)c2cccc3cccc(c23)C1=O [euspeclibcmpd433] | 2.2 (active) |
| O=C(O)c1ccccc1Nc1cccc(C(F)(F)F)c1 [euspeclibcmpd370] | 2.94 (active) |
| CONC(=O)c1cc(-c2ccccc2)nc2ccccc12 | 1.04 (inactive) |
| C1CCN2C[C@@H]3C[C@H](CN4CCCC[C@@H]34)[C@H]2C1 [euspeclibcmpd2370] | -0.181 (inactive) |
| CN1CCN(CCCN2c3ccccc3Sc3ccc(C(F)(F)F)cc32)CC1 [euspeclibcmpd306] | 0.328 (inactive) |
| NC(=O)CCC(N)C(=O)O (stereo not given) [euspeclibcmpd1404] | -0.533 (inactive) |
| CCCCC/C=C/CCC(=O)N[C@H]1[C@H](Oc2c3cc4cc2Oc2ccc(cc2Cl)[C@@H](O[C@@H]2O[C@H](CO)[C@@H](O)[C@H](O)[C@H]2NC(C)=O)c2[nH]c(O)c(c5ccc(O)c(c5)c5c(OC6O[C@H](CO)[C@@H](O)[C@H](O)[C@@H]6O)cc(O)cc5c(=C(O)O)[nH]c2O)NC(=O)[C@@H]4NC(=O)[C@H]2NC(=O)C(Cc4ccc(c(Cl)c4)O3)NC(=O)[C@H](N)c3ccc(O)c(c3)Oc3cc(O)cc2c3)O[C@H](CO)[C@@H](O)[C@@H]1O (stereo partly drawn) [euspeclibcmpd852] | -0.162 (inactive) |
| COc1ccc(C(C)C(=O)c2ccc(O)cc2O)cc1 (stereo not given) [euspeclibcmpd1599] | 3.33 (active) |
| Cc1cc(C(=O)NCCCn2cncn2)no1 | 1.31 (inactive) |
| CN[C@@H]1[C@H](O)[C@H](NC)[C@H]2O[C@@]3(O)C(=O)C[C@@H](C)O[C@H]3O[C@@H]2[C@H]1O [euspeclibcmpd268] | -0.125 (inactive) |
| CCOC(=O)c1ccc(O)cc1 [euspeclibcmpd974] | -0.257 (inactive) |
| CCCCC(=O)O[C@H]1CCC2C3CCc4cc(O)ccc4C3CC[C@@]21C (stereo not given in full) [euspeclibcmpd117] | -0.716 (inactive) |
| Cc1ccc(-c2cc(C(F)(F)F)nn2-c2ccc(S(N)(=O)=O)cc2)cc1 [euspeclibcmpd595] | 2.01 (active) |
| O=C(O)C1=C(CSc2nnnn2CS(=O)(=O)O)CSC2C(NC(=O)C(O)c3ccccc3)C(=O)N12 (stereo not given) [euspeclibcmpd2255] | 0.114 (inactive) |
| COC(=O)C1=C(C)N=C(C)C(C(=O)OCC(C)C)C1c1ccccc1[N+](=O)[O-] (stereo not drawn) [euspeclibcmpd766] | 10.8 (active) |
| CC1C/C=C/C=C/C=C/C=C/C(O[C@@H]2O[C@H](C)[C@@H](O)[C@H](N)[C@@H]2O)CC2OC(O)(CC(O)CC3OC3/C=C/C(=O)O1)CC(O)C2C(=O)O (stereo not given in full) [euspeclibcmpd858] | -0.525 (inactive) |
| CCN1CCN(C(=O)NC(C(=O)NC2C(=O)N3C2SC(C)(C)[C@@H]3C(=O)O)c2ccccc2)C(=O)C1=O (stereo partly drawn) [euspeclibcmpd2069] | 0 (inactive) |

| SMILES | Srxn1-GFP intensity median modified Z-score |
| --- | --- |
| COc1ccc2c(c1OC)C(=O)O[C@H]2[C@H]1c2c(cc3c(c2OC)OCO3)CCN1C [euspeclibcmpd216] | 0.635 (inactive) |
| O=C(CCBr)N1CCN(C(=O)CCBr)CC1 [euspeclibcmpd576] | 2.59 (active) |
| CCOC(=O)C1=CC(OC(CC)CC)[C@H](NC(C)=O)[C@@H](N)C1 (stereo not given in full) [euspeclibcmpd2394] | -0.535 (inactive) |
| COc1ccc([C@@H]2CC(=O)c3c(O)cc(O)cc3O2)cc1O [euspeclibcmpd1483] | 0.0163 (inactive) |
| CN1CC(=O)N2C(Cc3c([nH]c4ccccc34)[C@H]2c2ccc3c(c2)OCO3)C1=O (stereo not given in full) [euspeclibcmpd833] | -0.451 (inactive) |
| CC[C@]1(O)CC2CN(CCc3c([nH]c4ccccc34)[C@@](C(=O)OC)(c3cc4c(cc3OC)N(C)[C@H]3[C@@](O)(C(=O)OC)[C@H](OC(C)=O)[C@]5(CC)C=CCN6CC[C@]43[C@@H]65)C2)C1 (stereo partly drawn) [euspeclibcmpd320] | 25.8 (active) |
| CCOc1cc(/C=C/C(=O)O)ccc1OC | 0.394 (inactive) |
| O=C(OCc1ccccc1)c1ccccc1 [euspeclibcmpd510] | 0.252 (inactive) |
| O=[N+]([O-])c1ccc(O)c2ncccc12 [euspeclibcmpd1218] | -0.363 (inactive) |
| CCN(CC)CCOc1ccc(/C(=C(\Cl)c2ccccc2)c2ccccc2)cc1 [euspeclibcmpd69] | -1.55 (inactive) |
| CC(C)c1ccc2oc3[nH]c(=N)c(C(=O)O)cc3c(=O)c2c1 [euspeclibcmpd492] | 1.12 (inactive) |
| COC(=O)c1cc(-c2ccccc2)nc2ccccc12 | 1.89 (inactive) |
| S=C1SCN(Cc2ccccc2)CN1Cc1ccccc1 [euspeclibcmpd1200] | 10 (active) |
| NCCC[C@H](N)CC(=O)NC1CNC(=O)C([C@H]2C[C@H](O)NC(N)=N2)NC(=O)C(C=NC(N)=O)NC(=O)[C@H](CO)NC(=O)[C@H](CO)NC1=O (stereo partly drawn) [euspeclibcmpd994] | -0.33 (inactive) |
| N=c1[nH]c(=S)c2ncn(C3O[C@H](CO)[C@@H](O)[C@H]3O)c2[nH]1 (stereo not given in full) [euspeclibcmpd1778] | 41.1 (active) |
| CC1CN(C(=O)CSc2nc3ccc(Br)cc3c3nc(=O)c(-c4ccccc4)nn23)CC(C)O1 (stereo not given) | 2.28 (active) |
| C[N+](C)(C)C[C@H](O)CC(=O)O [euspeclibcmpd2087] | -0.18 (inactive) |
| Oc1oc(O)c2c1C1CCC2O1 [euspeclibcmpd1748] | 3 (active) |
| CC(=O)O[C@H]1C[C@@H](OC(C)=O)C(C)(C)C2C[C@@H](OC(C)=O)[C@@]3(C)C4=CC(=O)O[C@@H](c5ccoc5)[C@]4(C)CCC3[C@]21C (stereo not given in full) [euspeclibcmpd1532] | 0.0053 (inactive) |
| CC(C)C(C)/C=C/C(C)C1CCC2C3=CC=C4CC(O)CCC4(C)C3CCC21C (stereo not given) [euspeclibcmpd1597] | 5.02 (active) |
| Cc1nc2ccccn2c(=O)c1CCN1CCC(C(=O)c2ccc(F)cc2)CC1 [euspeclibcmpd878] | -0.586 (inactive) |
| CC(C)(C)NCC(O)COc1cccc2c1C[C@H](O)[C@H](O)C2 (stereo partly drawn) [euspeclibcmpd814] | 0.0394 (inactive) |
| CCCCC(=O)N(Cc1ccc(-c2ccccc2-c2nn[nH]n2)cc1)C(C(=O)O)C(C)C (stereo not given) [euspeclibcmpd719] | -1.02 (inactive) |
| CN1CCN(C(c2ccccc2)c2ccccc2)CC1 [euspeclibcmpd77] | 0.846 (inactive) |
| CC(C)(Oc1ccc(C(=O)c2ccc(Cl)cc2)cc1)C(=O)O [euspeclibcmpd2188] | -0.278 (inactive) |
